Among the data in PubChem BioAssay (NCATS) are Potency, outcome and activity change, negative = inhibition values, retold here.

Molecules are shown by their SMILES. A number with no mark means an inactive call. Results filed as inconclusive are left out. Calls of active or inactive are those of the source. Unless noted, the call rests on the fitted dose curve; in most records, active means well fitted curve in the direction sought with a large enough effect; inconclusive means small, poorly fitted or top-dose-only effect, or another doubt; inactive means no such curve, though single readings can be large; an effect the other way counts as inactive or inconclusive.

The target of assay [1] is Lysosomal acid glucosylceramidase (Homo sapiens) (UniProt P04062). In words: Glucocerebrosidase-p2 (AID 348; in the data active means potency below about 10 µM; further: potency means the concentration at half of the fitted maximal effect). The conditions noted are these: purified GBA, blue fluorogenic substrate, 40 min. In a few lines:
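Normal human glucocerebrosidase (0.2 nM) with blue fluorogenic substrate (80 uM final) in citrate/phosphate pH 5.9 with 10mM sodium taurocholate, 0.01% tween-20; 40 min RT, NaOH/glycine stop; fluorescence Ex 365/Em 440; AC50 from a titration from 0.6 nM upwards.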

For assay [2], the target named is Cytochrome P450 1A2 (Homo sapiens) (UniProt P05177). The experiment in a line: p450-cyp1a2 (AID 410; calls by dose curve; further: potency means the concentration at half of the fitted maximal effect). Conditions: recombinant CYP1A2, luciferin-ME demethylation, luminescence; series mostly up to 57 µM. In a few lines:
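O-Demethylation of luciferin 6' methyl ether by human CYP1A2 is monitored as luciferase luminescence. Substrate sits at Km (100uM); enzyme is 20nM. Values are scaled to 57 uM furafylline as maximal inhibition.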

Assay [3] in a line: Stat Signaling Pathway (AID 446; active means well fitted curve in either direction with a large enough effect, not every such curve was filed as active;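 further: ME-180 cervical cancer cells given 40 pM IL-6 alongside compound; SIE-controlled beta-lactamase reporter measured as 460/530 nm FRET emission ratio; on the % scale 0 is the no-effect control and ±100 the full control effect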). The conditions noted are these: ME-180 SIE beta-lactamase reporter, IL-6 stimulated, 5 h; series mostly up to 7.69 µM. In a few lines:
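Compound effects on IL-6-induced STAT reporter activity were measured in ME-180 cells. After overnight culture, cells were co-treated with 40 pM IL-6 for 5 hrs before beta-lactamase substrate loading at room temperature.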

For assay [4], the target named is Glucocorticoid receptor (Homo sapiens) (UniProt P04150). In words: GR-GFP Redistribution (AID 450;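 active means compounds whose dose series gives a full or clear partial fitted curve of increased nuclear translocation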; further: potency means the concentration at half of the fitted maximal effect). Conditions: U2OS GR-GFP nuclear translocation, laser cytometry, 2 h.
Assay [5] has the same target. The experiment in a line: GR-EFC Redistribution (AID 451; calls by dose curve; further: potency means the concentration at half of the fitted maximal effect). Conditions: CHO-K1 GR-EFC translocation, beta-gal luminescence, 2 h. In a few lines:
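Translocation of GR-ED fusion to nuclear EA restores b-gal, read by luminescence after 1 h room-temperature detection. Engineered CHO-K1 biosensor cells, 1,000/well, exposed 2 h at 37 C to titrations up to 46 uM final.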

Assay [6] has as its target Mitogen-activated protein kinase 10 (Mus musculus) (UniProt Q61831). The experiment in a line: JNK3 AlphaScreen Assay (AID 530; active means well fitted curve in either direction with a large enough effect, not every such curve was filed as active;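 further: kinase came from lysate of stimulated human HepG2 cells; signal reports phosphorylation of biotinylated GST-cJun 1-79 at Ser73 with 10 µM ATP; on the % scale 0 is the no-effect control and ±100 the full control effect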). Conditions: JNK3 lysate, c-Jun phosphorylation; series mostly up to 57.1 µM. In a few lines: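 qHTS titrations with 15 min compound pre-incubation before adding ATP (10 uM final). Read-out: AlphaScreen of Ser73-phosphorylated biotin-GST-cJun using HepG2 lysate JNK3 activated by IL-1β and TNFα.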

For assay [7], the target named is 3',5'-cyclic-AMP phosphodiesterase 4B (Homo sapiens) (UniProt Q07343). In words: qHTS Assay for Inhibitors of PDE-IV (AID 607; active means well fitted activation curve with a large enough effect in the main read-out, with a control signal flat, not every such curve was filed as active; further: % of control where 0% means no effect). Conditions: HEK293 ACTOne CNG channel cells, membrane potential fluorescence; series mostly up to 22.9 µM. In a few lines: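 ACTOne HEK293 cells carry a modified cAMP-gated CNG channel and express endogenous PDE4; plated 1000 cells/well, compounds up to 22.9 uM final. Membrane-potential dye fluorescence (ex 535/em 590) was read; parental cells received 10 uM forskolin + 100 uM RO 20-1724.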

The target in assay [8] is Cytochrome P450 3A4 (Homo sapiens) (UniProt P08684). In words: qHTS Assay for Inhibitors and Substrates of Cytochrome P450 3A4 (AID 884). Further: potency means the concentration at half of the fitted maximal effect; nearly all actives have a fitted effect of over 50% in size. Conditions: recombinant CYP3A4, Luciferin-PPXE luminescence; series mostly up to 57.1 µM. In a few lines:
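Luminescent readout of luciferin produced by CYP3A4 (20 nM) dealkylation of Luciferin-PPXE, 25 uM (its KM). NADPH-driven reaction ran 60 min at RT after 10 min compound preincubation; data scaled to 57 uM ketoconazole as 100% inhibition.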

Assay [9] has the same target. In words: qHTS Assay for Activators of Cytochrome P450 3A4 (AID 885). Further: nearly all actives have a fitted effect of over 65% in size. Conditions: recombinant CYP3A4, Luciferin-PPXE luminescence, 60 min; series mostly up to 57.1 µM. In a few lines:
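CYP3A4 activity: Luciferin-PPXE O-dealkylation, 25uM substrate, 200mM KPO4, RT throughout. Read-out is luciferase luminescence; higher values reflect activation.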

The target in assay [10] is Cytochrome P450 2C19 (Homo sapiens) (UniProt P33261). In words: qHTS Assay for Inhibitors and Substrates of Cytochrome P450 2C19 (AID 899). Further: potency means the concentration at half of the fitted maximal effect; nearly all actives have a fitted effect of over 60% in size. The conditions noted are these: recombinant CYP2C19, luciferin-H EGE luminescence; series mostly up to 57.1 µM. In a few lines:
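Reactions contain 5nM enzyme, 10uM Luciferin-H EGE (KM) and 50mM KPO4; compound preincubates 10 min at 37C, NADPH regeneration starts turnover for 60 min. Luminescence after detection reagent gives activity.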

Assay [11] is described as follows: qHTS Assay for Identification of Small Molecule Agonists for Hypoxia Response Element Signaling Pathway (AID 914; active means well fitted activation curve with a large enough effect in the signal ratio, with a control signal flat, not every such curve was filed as active; the % refers to the signal ratio; further: potency means the concentration at half of the fitted maximal effect). Conditions: ME-180 HRE-bla reporter, beta-lactamase ratio, CoCl2, 17 h; activation: active compounds read high. In a few lines:
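A beta-lactamase reporter under hypoxia response element control in ME-180 cells served as the system. Compound titrations plus EC50 CoCl2 ran 17 h at 37 degrees Celsius; AC50 values were fitted from %Activity.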

In assay [12] the target is Dual specificity protein kinase CLK4 (Homo sapiens) (UniProt Q9HAZ1). The experiment in a line: qHTS Assay for Inhibitors of CDC-like Kinase 4 (ADP-Glo Assay) (AID 1771). Further: nearly all actives have a fitted effect of over 70% in size. Further: potency means the concentration at half of the fitted maximal effect. Conditions: recombinant CLK4, ADP-Glo luminescence; series mostly up to 80 µM. In a few lines:
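Compounds are pin-transferred onto substrate mix (100 uM RS peptide, 1 uM ATP), then 25 nM Clk4 is added. After 1 hr at room temperature, ADP-Glo reagent runs 45 min, detection reagent 30 min, then luminescence is read.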

Assay [13] shares this target. In words: qHTS Assay for Inhibitors of CDC-like Kinase 4 (ADP-FP Assay) (AID 1795). Further: nearly all actives have a fitted effect of over 60% in size. Further: potency means the concentration at half of the fitted maximal effect. Conditions: Transcreener ADP fluorescence polarization; series mostly up to 50 µM. In a few lines: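 Recombinant Clk4 (6.25 nM) phosphorylated 100 uM RS repeat peptide with 1 uM ATP in 25 mM Tris pH 7.5, 10 mM MgCl2, 0.5 mM EGTA, 2.5 mM DTT, 0.01% Triton X-100 for 1 h. ADP was detected by Transcreener ADP2 competitive fluorescence polarization after 30 min at room temperature.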

The target in assay [14] is Ubiquitin carboxyl-terminal hydrolase 1 (Homo sapiens) (UniProt O94782). In words: Inhibitors of USP1/UAF1: Pilot qHTS (AID 504865).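 Further: rhodamine fluorescence freed from ubiquitin-rhodamine substrate followed over time; top concentration of the series differs between compounds; on the % scale 0 is the no-effect control and ±100 the full control effect; nearly all actives have a fitted effect of over 35% in size.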 The conditions noted are these: purified USP1/UAF1, Ub-rhodamine cleavage fluorescence; series mostly up to 54.9 µM. In a few lines: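 USP1/UAF1 complex at 1 nM preincubated 15 min at room temperature with compound, then Ub-Rho substrate added at 150 nM final. Fluorescence (480/540 nm) read kinetically in 50 mM HEPES pH 7.8, 0.5 mM EDTA, 1 mM TCEP, 0.1 mg/ml BSA, 0.01% Tween-20.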

The nature of assay [15]: AP1 Signaling Pathway (AID 357; active means well fitted curve in either direction with a large enough effect, not every such curve was filed as active;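 further: ME-180 reporter cells stimulated with EGF at its EC50 level; on the % scale 0 is the no-effect control and ±100 the full control effect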). The conditions noted are these: ME-180 (cervical carcinoma) AP-1-bla reporter, EGF-induced, beta-lactamase ratio, 5 h; at 7.69 µM (top of the series) unless noted. In a few lines:
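Titration-series screen for positive or negative modulators of EC50 EGF-induced signaling in ME-180 cells carrying an AP-1-driven beta-lactamase reporter. After 5 hours at 37 degrees Celsius, CCF4 460nm/530nm emission ratio gave %Activity; AC50 values derived.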

Assay [16] is described as follows: NFAT Signaling Pathway (AID 444; active means well fitted curve in either direction with a large enough effect, not every such curve was filed as active;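 further: carbachol stimulus at about its EC50 of 1 µM final; on the % scale 0 is the no-effect control and ±100 the full control effect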). Conditions: Jurkat NFAT-bla M1, carbachol, beta-lactamase ratio, 5 h; at 7.69 µM (top of the series) unless noted. In a few lines: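 Read-out: CCF4 FRET ratio (460 nm/530 nm) after 1 h RT dye loading, used for %activity and AC50 from titration series. Cells: Jurkat NFAT-β-lactamase/M1 line, treated with compound plus 1 uM carbachol for 5 h, 37 °C.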

The target in assay [17] is Cytochrome P450 2D6 (Homo sapiens) (UniProt P10635). The experiment in a line: qHTS Assay for Inhibitors and Substrates of Cytochrome P450 2D6 (AID 891). Further: potency means the concentration at half of the fitted maximal effect; nearly all actives have a fitted effect of over 60% in size. The conditions noted are these: recombinant CYP2D6, luciferin-ME EGE luminescence; series mostly up to 57.1 µM. In a few lines:
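Luminescent read-out of luciferin formed by 5 nM human CYP2D6 demethylating 30 uM Luciferin-ME EGE (Km level) over 60 min at room temperature after NADPH regeneration addition. Data normalized to full inhibition by 1.43 uM quinidine.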

The target in assay [18] is Dual specificity protein kinase CLK4 (Homo sapiens) (UniProt Q9HAZ1). The experiment in a line: qHTS Assay for Inhibitors of CDC-like Kinase 4 (Kinase-Glo Assay) (AID 1770). Further: on the % scale 0 is the no-effect control and ±100 the full control effect; nearly all actives have a fitted effect of over 65% in size. The conditions noted are these: recombinant Clk4, Kinase-Glo ATP depletion luminescence; series mostly up to 66.7 µM. In a few lines:
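25 nM Clk4 with 100 uM RS repeat peptide and 1 uM ATP (final) in Tris pH7.5, 10 mM MgCl2, 4.5 h at room temperature. Remaining ATP measured by Kinase-Glo luciferase luminescence.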

Chain of Ubiquitin carboxyl-terminal hydrolase 1 (Homo sapiens) (O94782 whole entry, looked up): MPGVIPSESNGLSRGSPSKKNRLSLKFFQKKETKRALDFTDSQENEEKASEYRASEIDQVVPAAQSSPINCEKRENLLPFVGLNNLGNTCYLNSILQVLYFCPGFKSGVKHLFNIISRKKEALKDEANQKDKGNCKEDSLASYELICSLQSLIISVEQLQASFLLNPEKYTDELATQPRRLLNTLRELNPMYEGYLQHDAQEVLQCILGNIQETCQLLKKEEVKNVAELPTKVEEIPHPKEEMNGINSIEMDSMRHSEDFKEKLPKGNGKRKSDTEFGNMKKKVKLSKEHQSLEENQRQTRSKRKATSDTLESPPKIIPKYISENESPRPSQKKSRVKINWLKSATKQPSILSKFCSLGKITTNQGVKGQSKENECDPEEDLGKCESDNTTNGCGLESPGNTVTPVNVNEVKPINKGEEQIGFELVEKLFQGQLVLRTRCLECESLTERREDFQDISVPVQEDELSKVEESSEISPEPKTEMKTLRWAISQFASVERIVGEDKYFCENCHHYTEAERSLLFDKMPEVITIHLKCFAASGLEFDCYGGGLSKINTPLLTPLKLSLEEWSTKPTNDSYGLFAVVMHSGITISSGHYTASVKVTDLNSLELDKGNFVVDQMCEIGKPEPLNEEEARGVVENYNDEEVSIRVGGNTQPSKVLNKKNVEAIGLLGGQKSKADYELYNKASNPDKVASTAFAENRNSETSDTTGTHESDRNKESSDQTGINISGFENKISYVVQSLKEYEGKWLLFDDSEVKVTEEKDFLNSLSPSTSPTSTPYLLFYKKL
Chain of Cytochrome P450 3A4 (Homo sapiens) (P08684 whole entry, looked up): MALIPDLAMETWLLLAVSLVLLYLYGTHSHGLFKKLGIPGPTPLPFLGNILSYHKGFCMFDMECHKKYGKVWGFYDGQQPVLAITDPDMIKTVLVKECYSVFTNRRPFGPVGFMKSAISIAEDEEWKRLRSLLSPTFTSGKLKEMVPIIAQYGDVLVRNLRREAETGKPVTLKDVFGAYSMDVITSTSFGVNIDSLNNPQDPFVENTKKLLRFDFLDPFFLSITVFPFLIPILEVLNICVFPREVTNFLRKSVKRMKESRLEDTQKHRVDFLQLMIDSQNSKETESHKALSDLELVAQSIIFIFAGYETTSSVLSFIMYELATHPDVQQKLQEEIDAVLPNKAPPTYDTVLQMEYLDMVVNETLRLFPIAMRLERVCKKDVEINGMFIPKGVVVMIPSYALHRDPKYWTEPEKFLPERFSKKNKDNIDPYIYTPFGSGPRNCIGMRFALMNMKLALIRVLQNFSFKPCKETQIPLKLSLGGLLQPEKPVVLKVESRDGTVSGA
Chain of Cytochrome P450 2C19 (Homo sapiens) (P33261 whole entry, looked up): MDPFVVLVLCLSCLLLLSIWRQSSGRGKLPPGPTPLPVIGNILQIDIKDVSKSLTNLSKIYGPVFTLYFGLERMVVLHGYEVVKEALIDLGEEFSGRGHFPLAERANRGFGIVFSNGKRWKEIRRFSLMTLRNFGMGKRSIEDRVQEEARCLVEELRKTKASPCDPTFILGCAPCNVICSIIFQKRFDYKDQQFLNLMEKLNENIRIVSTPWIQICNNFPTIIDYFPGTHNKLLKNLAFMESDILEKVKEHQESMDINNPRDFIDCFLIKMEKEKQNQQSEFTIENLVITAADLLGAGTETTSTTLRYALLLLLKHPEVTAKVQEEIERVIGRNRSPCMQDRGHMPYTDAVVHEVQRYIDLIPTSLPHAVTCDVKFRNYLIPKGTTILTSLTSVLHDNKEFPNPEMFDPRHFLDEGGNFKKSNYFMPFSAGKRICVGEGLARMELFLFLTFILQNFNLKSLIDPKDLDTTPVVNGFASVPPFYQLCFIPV
Chain of Dual specificity protein kinase CLK4 (Homo sapiens) (Q9HAZ1 whole entry, looked up): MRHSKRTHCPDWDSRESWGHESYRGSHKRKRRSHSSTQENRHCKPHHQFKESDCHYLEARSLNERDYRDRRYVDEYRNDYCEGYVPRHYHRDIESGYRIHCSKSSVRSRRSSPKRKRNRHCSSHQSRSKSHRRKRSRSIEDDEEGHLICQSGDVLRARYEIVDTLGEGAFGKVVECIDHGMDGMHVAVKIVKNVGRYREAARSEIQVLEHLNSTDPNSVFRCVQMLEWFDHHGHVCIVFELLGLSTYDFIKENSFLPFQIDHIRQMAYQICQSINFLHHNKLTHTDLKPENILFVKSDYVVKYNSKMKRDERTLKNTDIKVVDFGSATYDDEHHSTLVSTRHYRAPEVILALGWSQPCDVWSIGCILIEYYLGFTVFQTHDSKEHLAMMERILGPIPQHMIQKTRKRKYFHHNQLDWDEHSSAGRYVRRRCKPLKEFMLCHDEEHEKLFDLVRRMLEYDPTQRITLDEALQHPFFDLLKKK
Chain of Glucocorticoid receptor (Homo sapiens) (P04150 whole entry, looked up): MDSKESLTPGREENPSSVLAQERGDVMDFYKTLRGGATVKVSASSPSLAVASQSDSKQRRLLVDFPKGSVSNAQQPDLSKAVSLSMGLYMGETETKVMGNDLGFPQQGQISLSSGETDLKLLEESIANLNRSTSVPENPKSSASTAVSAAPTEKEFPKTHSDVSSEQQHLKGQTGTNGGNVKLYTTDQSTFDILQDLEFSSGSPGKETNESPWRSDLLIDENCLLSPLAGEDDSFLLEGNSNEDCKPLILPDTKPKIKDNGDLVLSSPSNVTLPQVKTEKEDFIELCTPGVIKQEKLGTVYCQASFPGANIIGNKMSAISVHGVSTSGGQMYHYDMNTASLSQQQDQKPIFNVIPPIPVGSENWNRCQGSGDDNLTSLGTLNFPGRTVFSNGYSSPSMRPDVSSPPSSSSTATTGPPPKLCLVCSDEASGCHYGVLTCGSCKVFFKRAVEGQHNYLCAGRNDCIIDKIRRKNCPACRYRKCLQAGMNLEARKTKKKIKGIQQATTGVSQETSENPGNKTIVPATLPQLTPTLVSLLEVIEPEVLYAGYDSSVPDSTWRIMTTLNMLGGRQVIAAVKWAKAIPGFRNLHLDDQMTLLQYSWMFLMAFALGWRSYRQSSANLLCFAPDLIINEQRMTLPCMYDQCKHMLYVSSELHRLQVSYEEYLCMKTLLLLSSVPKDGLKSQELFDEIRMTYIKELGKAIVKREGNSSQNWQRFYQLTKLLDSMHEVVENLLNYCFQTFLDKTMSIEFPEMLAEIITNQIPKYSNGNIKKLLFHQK
Chain of Cytochrome P450 1A2 (Homo sapiens) (P05177 whole entry, looked up): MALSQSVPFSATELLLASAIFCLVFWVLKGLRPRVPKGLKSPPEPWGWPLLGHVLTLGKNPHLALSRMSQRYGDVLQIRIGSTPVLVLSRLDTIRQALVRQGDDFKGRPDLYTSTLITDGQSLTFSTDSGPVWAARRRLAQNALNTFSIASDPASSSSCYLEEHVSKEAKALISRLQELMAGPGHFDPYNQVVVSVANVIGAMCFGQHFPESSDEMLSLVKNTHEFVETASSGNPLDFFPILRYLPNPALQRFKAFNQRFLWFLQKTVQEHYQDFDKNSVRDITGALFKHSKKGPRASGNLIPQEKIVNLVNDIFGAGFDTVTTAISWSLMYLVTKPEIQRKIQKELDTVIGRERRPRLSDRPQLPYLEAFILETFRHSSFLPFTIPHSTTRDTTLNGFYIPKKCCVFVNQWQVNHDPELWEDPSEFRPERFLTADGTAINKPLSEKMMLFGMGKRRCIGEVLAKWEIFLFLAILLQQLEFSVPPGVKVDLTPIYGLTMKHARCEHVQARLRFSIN
Chain of 3',5'-cyclic-AMP phosphodiesterase 4B (Homo sapiens) (Q07343 whole entry, looked up): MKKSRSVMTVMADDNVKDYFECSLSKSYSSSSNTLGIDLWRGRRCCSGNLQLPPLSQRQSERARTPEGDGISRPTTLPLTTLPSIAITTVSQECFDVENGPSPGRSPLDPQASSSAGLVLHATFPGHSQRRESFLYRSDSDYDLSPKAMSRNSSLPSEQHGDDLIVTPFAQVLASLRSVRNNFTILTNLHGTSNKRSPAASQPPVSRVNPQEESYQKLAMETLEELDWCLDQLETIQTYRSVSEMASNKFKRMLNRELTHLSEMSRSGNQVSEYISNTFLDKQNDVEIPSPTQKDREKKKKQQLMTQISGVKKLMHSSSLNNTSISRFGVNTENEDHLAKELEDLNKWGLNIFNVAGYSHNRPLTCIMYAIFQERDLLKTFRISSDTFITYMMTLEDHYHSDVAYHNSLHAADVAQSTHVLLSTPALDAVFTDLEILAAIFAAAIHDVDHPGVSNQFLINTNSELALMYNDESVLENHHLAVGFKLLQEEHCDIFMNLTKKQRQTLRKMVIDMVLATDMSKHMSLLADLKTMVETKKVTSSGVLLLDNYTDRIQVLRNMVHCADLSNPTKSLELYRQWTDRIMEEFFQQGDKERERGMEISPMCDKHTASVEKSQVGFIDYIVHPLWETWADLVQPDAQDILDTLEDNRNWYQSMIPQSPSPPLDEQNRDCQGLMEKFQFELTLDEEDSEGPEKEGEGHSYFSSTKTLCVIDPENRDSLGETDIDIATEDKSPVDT
Chain of Lysosomal acid glucosylceramidase (Homo sapiens) (P04062 whole entry, looked up): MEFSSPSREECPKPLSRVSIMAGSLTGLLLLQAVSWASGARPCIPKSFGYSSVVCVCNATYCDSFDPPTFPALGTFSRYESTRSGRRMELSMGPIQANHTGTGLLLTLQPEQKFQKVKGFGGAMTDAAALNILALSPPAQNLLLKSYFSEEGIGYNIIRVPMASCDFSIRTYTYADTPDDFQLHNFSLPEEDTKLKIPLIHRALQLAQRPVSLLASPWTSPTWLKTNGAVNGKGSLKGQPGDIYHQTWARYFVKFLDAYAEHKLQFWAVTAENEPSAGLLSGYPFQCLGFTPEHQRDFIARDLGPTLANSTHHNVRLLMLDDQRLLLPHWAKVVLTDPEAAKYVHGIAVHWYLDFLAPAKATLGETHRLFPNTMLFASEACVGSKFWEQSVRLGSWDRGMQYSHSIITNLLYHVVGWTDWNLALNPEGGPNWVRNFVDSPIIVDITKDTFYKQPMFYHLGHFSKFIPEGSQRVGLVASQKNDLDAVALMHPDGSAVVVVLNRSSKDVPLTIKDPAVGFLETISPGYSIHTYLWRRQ

With `CN(C)c1ccc(-c2cncnc2NCCN2CCOCC2)cc1`, the Potency in [1] was > 11.4 µM; in [2], 15.8 µM (active); in assay [4] it was > 46 µM; in assay [5], > 46 µM; in [8] it was 3.16 µM (active); in [10], 6.31 µM (active). Further, the Potency in assay [11] is 1.26 µM (active). For the same compound, the compound was called inactive in assay [3] and in assay [9]. In addition, the Potency result in assay [6], in assay [7], in assay [12], in [13] and in assay [14] was “inactive” in each case.

For the compound `CCNc1ncc2nc(CCc3ccccc3)c(=O)n(C3CC3)c2n1`, the values for the activity change, negative = inhibition in assay [15] and in assay [16] were -7.57% and 11.9%, respectively. Further, the Potency in assay [2] is 3.16 µM (active); in assay [4], > 9.22 µM; in [5], > 46 µM; in [17] it was 0.398 µM (active); in assay [10], 6.31 µM (active). The result in assay [3] and in [9] was inactive. Besides, the Potency entry in assay [18], in assay [13] and in [14] was “inactive” throughout.

In the case of `CN(C)c1ncc2nc(-c3ccccc3)c(=O)n(C)c2n1`, the Potency was > 11.4 µM in assay [1]; 1 µM (active) in assay [2]; > 9.22 µM in assay [4]; > 46 µM in [5]; 2.51 µM (active) in assay [11]. For the same compound, the Potency entry in assay [12], in assay [13] and in assay [14] was “inactive” each time.

With `CN(Cc1ccco1)c1cc(-c2ccc3c(c2)OCO3)ncn1`, the figures for the activity change, negative = inhibition in assay [15] and in [16] were -0.29% and -0.867%, respectively. For the same compound, the Potency in [2] is 0.501 µM (active); in assay [4] it was > 46 µM; in assay [5], > 46 µM; in [8], 3.98 µM (active); in assay [12], 3.16 µM (active); in assay [13] it was 2.51 µM (active). The outcome in [3] and in assay [9] was inactive. The Potency entry in assay [6] and in [14] was “inactive” in each case.

Consider `CN(C)c1ccc(-c2nccc(Nc3ccc(F)cc3)n2)cc1`, for which the activity change, negative = inhibition in assay [15] was -4.1%; in [16] it was -29.4%. Moreover, the Potency was 0.501 µM (active) in assay [2]; > 46 µM in [4]; > 46 µM in assay [5]; 3.16 µM (active) in assay [10]; 14.1 µM (active) in assay [12]. The compound was called inactive in assay [3] and in assay [9]. Moreover, the Potency entry in assay [6] and in assay [7] was “inactive” throughout.
